PubChem BioAssay
Calls of active or inactive are those of the source. Unless noted, the rule behind the calls is not given here.

Tests used:
[1] = compounds binding Alexa647 anti-His antibody – biochemical, small-molecule microarray, 635 nm fluorescence, artefact control for SMM control protein annotation, primary screen (AID 1128); conditions: higher = more signal;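 note: score merges feature fluorescence with signal-to-noise for each printed compound spot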
[2] = tested on: Human papillomavirus type 1a E7 protein (residues 1-88); assay: HPV1a E7 small-molecule binders, primary screen, biochemical, small-molecule microarray, residues 1-88, 635 nm (AID 1129); conditions: small-molecule microarray binding, fluorescence 635 nm; higher = more signal
[3] = biological target: Focal adhesion kinase 1 (Homo sapiens) (UniProt Q05397); assay: PTK2 protein binding on printed compound slides – biochemical, small-molecule microarray, 635/667 nm fluorescence, BSA, DTT, primary screen (AID 1130); conditions: 635 nm fluorescence, higher = more signal;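 note: composite of spot emission at 667 nm and signal to noise over triplicate slides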
Chain of Focal adhesion kinase 1 (Homo sapiens) (Q05397 whole entry, looked up): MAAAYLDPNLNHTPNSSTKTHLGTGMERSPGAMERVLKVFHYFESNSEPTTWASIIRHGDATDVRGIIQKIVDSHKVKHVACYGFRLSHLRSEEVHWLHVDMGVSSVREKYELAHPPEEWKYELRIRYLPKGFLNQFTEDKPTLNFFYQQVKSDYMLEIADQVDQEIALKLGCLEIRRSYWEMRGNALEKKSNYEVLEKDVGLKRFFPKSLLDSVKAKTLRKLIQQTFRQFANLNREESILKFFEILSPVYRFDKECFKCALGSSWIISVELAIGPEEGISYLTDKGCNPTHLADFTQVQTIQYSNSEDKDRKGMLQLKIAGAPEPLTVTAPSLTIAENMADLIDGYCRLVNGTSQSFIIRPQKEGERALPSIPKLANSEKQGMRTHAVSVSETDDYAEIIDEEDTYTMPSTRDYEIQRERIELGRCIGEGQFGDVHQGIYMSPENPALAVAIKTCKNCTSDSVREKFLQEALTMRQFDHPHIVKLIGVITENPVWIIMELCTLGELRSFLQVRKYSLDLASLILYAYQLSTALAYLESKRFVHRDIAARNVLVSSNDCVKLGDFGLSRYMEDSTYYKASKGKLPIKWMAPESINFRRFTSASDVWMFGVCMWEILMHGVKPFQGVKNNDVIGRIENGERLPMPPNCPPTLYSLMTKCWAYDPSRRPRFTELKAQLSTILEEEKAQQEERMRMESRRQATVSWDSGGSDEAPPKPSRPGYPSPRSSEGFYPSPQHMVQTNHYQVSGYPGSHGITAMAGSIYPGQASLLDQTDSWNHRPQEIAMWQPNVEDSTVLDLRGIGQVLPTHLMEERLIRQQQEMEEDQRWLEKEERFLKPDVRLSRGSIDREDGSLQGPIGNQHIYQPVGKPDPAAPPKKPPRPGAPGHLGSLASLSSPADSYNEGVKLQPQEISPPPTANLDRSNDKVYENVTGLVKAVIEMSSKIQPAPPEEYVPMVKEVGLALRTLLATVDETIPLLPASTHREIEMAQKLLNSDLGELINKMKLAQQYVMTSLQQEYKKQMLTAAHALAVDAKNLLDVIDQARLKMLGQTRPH

[4] = tested on: Fibrinogen (Alexa647-labelled); assay: Alexa647-fibrinogen binding to printed small molecules – biochemical, small-molecule microarray, 635/667 nm fluorescence, artefact control for SMM control-protein annotation, profiling panel (AID 1131); conditions: fibrinogen-A647 binding fluorescence, higher = more signal;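 note: z-score merges 667 nm fluorescence with per-spot signal-to-noise over triplicate slides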
[5] = biological target: Follistatin (Homo sapiens) (UniProt P19883); assay: FST protein binding to printed compounds – biochemical, small-molecule microarray, 635/667 nm fluorescence, primary screen (AID 1132); conditions: 635 nm fluorescence, higher = more signal
Chain of Follistatin (Homo sapiens) (P19883 whole entry, looked up): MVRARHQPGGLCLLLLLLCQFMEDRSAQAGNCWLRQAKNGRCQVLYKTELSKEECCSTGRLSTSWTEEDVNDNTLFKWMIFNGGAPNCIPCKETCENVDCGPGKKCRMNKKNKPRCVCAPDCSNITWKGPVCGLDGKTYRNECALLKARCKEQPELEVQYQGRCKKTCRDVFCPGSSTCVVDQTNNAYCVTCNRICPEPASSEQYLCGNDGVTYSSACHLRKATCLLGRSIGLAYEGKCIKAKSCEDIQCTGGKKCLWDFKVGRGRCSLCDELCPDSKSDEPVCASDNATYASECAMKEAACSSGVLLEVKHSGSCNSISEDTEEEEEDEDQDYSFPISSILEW

[6] = biological target: Fibroblast growth factor 2 (Homo sapiens) (UniProt P09038); assay: basic fibroblast growth factor binding to printed compounds – biochemical, small-molecule microarray, 635/667 nm fluorescence, primary screen (AID 1133); conditions: FGF2, fluorescence 635/667, higher = more signal
Chain of Fibroblast growth factor 2 (Homo sapiens) (P09038 whole entry, looked up): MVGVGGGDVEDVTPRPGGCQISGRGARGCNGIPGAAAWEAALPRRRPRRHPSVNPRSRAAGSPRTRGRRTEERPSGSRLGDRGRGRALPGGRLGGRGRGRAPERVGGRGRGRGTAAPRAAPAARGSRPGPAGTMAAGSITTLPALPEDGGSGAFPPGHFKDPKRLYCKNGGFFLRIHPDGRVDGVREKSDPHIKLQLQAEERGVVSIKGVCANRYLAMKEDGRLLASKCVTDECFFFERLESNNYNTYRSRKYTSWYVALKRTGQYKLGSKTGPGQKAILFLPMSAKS

[7] = JC-1 mitochondrial potential readout, lung cancer cells – cell-based, A549, JC-1 fluorescence, basal, 24 h, 100 nL, profiling panel (AID 1138); conditions: higher = more signal;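 note: A549 lung adenocarcinoma cells under basal conditions with no added stimulus; test concentration not given here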
Lefty1 = Lefty1 protein binding to printed compounds – biochemical, small-molecule microarray, 635/667 nm fluorescence, primary screen (AID 1139); conditions: fluorescence 635/667, higher = more signal
[8] = tested on: wheat germ agglutinin (Triticum aestivum), Alexa647-labelled; assay: Alexa647-WGA lectin binding to printed small molecules – biochemical, small-molecule microarray, 635/667 nm fluorescence, artefact control for SMM control-protein annotation, profiling panel (AID 1140); conditions: WGA-A647 binding, 635 nm fluorescence, higher = more signal;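 note: score merges 667 nm feature emission with signal to noise over triplicate slides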
[9] = biological target: Luciferin 4-monooxygenase (Photinus pyralis) (UniProt P08659); assay: inhibition of purified Photinus pyralis luciferase – biochemical, luminescence, purified enzyme, 2006 set, primary screen (AID 1141); conditions: purified firefly luciferase, SteadyGlo luminescence, 30 min; higher = more signal, called active from +8 up or from −8 down;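 note: cell-free assay with purified firefly luciferase at 100 ng per well in PBS; test concentration not given here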
Chain of Luciferin 4-monooxygenase (Photinus pyralis) (P08659 whole entry, looked up): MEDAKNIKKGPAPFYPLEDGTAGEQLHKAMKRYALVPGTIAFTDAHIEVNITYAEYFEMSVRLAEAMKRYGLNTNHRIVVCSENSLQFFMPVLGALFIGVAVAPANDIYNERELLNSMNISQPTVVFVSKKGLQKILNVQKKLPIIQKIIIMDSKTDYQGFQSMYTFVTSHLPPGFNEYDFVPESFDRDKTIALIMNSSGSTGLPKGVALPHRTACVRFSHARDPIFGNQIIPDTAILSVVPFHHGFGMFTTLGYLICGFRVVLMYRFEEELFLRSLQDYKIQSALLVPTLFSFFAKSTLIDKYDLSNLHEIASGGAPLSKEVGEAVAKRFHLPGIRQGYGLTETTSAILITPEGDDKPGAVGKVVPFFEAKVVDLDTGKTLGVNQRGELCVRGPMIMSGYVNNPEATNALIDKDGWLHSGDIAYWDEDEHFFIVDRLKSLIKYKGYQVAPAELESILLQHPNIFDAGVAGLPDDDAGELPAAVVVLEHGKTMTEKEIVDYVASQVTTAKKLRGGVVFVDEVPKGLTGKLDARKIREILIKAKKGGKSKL

[10] = tested on: Wnt5a (protein binding on small-molecule microarray); assay: small molecules binding Wnt5a protein – biophysical, small-molecule microarray, 635/667 nm fluorescence, primary screen (AID 1142); conditions: 635 nm fluorescence, higher = more signal;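 note: fluorescence read at 667 nm with signal to noise per printed feature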
[11] = ATP-based viability of Huh7 replicon cells – cell-based, CellTiter-Glo luminescence, basal, 48 h, cytotoxicity control for HCV replication inhibitor project, primary screen (AID 1143); conditions: higher = more signal, called active from +8 up or from −8 down;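 note: Huh7 hepatoma cells carrying a hepatitis C replication reporter with no stimulus; test concentration not given here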
[12] = Pseudomonas biofilm growth suppression – PAO1 strain, BacTiter-Glo luminescence, LB-PBS, primary screen (AID 1144); conditions: P. aeruginosa PAO1 biofilm, 12 h, higher = more signal
[13] = basal CRE-LacZ reporter activity in PC12 – cell-based, unstimulated, primary screen (AID 1145); conditions: no forskolin, luminescence, 4.5 h, higher = more signal, called active from +8 up or from −8 down
[14] = forskolin-driven CRE-LacZ activity in PC12 – cell-based, CRE-LacZ reporter, forskolin-stimulated, primary screen (AID 1146); conditions: luminescence, 4.5 h, higher = more signal, called active from +8 up or from −8 down;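 note: PC12 cells with 6xCRE LacZ reporter stimulated by forskolin 10 µM; beta-galactosidase reporter signal reflecting CREB driven transcription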
[15] = biological target: Streptavidin (Streptomyces avidinii) (UniProt P22629); assay: compounds binding control protein streptavidin – biophysical, small-molecule microarray, 635/667 nm fluorescence, artefact control for SMM compound annotation, primary screen (AID 1147); conditions: higher = more signal;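 note: signal reflects streptavidin binding to arrayed compounds as a control protein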
Chain of Streptavidin (Streptomyces avidinii) (P22629 whole entry, looked up): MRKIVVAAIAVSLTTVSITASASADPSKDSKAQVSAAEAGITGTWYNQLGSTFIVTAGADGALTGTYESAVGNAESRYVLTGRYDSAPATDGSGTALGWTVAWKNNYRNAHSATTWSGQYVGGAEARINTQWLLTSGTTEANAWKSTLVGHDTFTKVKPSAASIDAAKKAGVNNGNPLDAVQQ

[16] = probe aInhba binding on compound microarray – biochemical, small-molecule microarray, 635/667 nm fluorescence, primary screen (AID 1148); conditions: higher = more signal;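 note: score merges 667nm spot fluorescence with signal-to-noise for antibody binding to printed compounds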
Torsin-1A (Homo sapiens) [17] = biological target: Torsin-1A (Homo sapiens) (UniProt O14656); assay: TOR1A wild-type binding on microarray – cell lysate, small-molecule microarray, lysate, 635/667 nm, primary screen (AID 1149); conditions: COS7 hTOR1A-WT lysate, 635 nm fluorescence, higher = more signal
Chain of Torsin-1A (Homo sapiens) (O14656 whole entry, looked up): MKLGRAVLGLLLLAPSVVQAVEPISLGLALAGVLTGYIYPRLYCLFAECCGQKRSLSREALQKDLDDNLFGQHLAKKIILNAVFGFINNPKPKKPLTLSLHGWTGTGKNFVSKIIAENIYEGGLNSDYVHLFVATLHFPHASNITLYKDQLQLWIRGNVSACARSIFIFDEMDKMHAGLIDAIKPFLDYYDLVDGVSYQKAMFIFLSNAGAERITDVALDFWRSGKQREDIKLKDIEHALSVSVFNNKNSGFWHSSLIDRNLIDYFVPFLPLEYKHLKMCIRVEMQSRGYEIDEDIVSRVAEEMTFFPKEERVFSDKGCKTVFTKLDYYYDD

Torsin-1A (Homo sapiens) [18] = biological target: Torsin-1A (Homo sapiens) (UniProt O14656); assay: torsin A mutant lysate binding on microarrays – cell lysate, small-molecule microarray, COS7 lysate, 635/667 nm fluorescence, primary screen (AID 1150); conditions: COS7 hTOR1A mutant lysate, 635 nm fluorescence, higher = more signal;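 note: score pools 667 nm emission and signal to noise measuring lysate protein binding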
[19] = tested on: Sonic hedgehog protein (Shh); assay: Sonic hedgehog microarray binding compounds – biochemical, small-molecule microarray, 635/667 nm fluorescence, primary screen (AID 1151); conditions: 635 nm fluorescence, higher = more signal;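 note: Shh protein binding to compounds spotted on small-molecule microarray slides; score combines spot fluorescence intensity with signal-to-noise across triplicate slides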

| SMILES | composite z-score [1] | composite z-score [2] | composite z-score [3] | composite z-score [4] | composite z-score [5] | composite z-score [6] | z-score [7] | composite z-score (Lefty1) | composite z-score [8] | z-score [9] | composite z-score [10] | z-score [11] | z-score [12] | z-score [13] | z-score [14] | composite z-score [15] | composite z-score [16] | composite z-score (Torsin-1A (Homo sapiens) [17]) | composite z-score (Torsin-1A (Homo sapiens) [18]) | composite z-score [19] |
| --- | --- | --- | --- | --- | --- | --- | --- | --- | --- | --- | --- | --- | --- | --- | --- | --- | --- | --- | --- | --- |
| CO[C@H]1COC(=O)CC=C[C@H](C)[C@@H](OC)COC(=O)[C@@H](C)COC(=O)CC=C[C@@H]1C | -0.756 | -0.699 | -0.111 | -1.26 | 1.5 | 1.77 | 0.657 | 1.55 | -1.05 | -0.454 (inactive) | -0.545 | -1.66 (inactive) | 0.0344 (inactive) | -0.292 (inactive) | -1.02 (inactive) | -0.411 | -0.331 | 2.79 | 2.2 | 2.12 |
| CO[C@H]1COC(=O)CC=C[C@H](C)[C@@H](OC)COC(=O)[C@H](C)COC(=O)CC=C[C@@H]1C | 0.487 | -0.759 | -0.309 | -0.899 | 1.36 | 1.36 | 1.13 | 1.12 | -0.844 | -0.913 (inactive) | -0.144 | -0.0417 (inactive) | -0.165 (inactive) | -0.93 (inactive) | -0.724 (inactive) | -0.127 | -0.208 | 1.1 | 1.01 | 1.93 |
| COC(=O)[C@@H]1CC[C@H](C)[C@@H](c2ccc(C)cc2)N1C(=O)c1ccc(C=NO[C@@H]2O[C@H](COC(C)=O)[C@@H](OC(C)=O)[C@H](OC(C)=O)[C@H]2OC(C)=O)cc1 | 2.08 | 0.68 | -0.169 | 0.926 | 0.551 | 0.336 | 0.0992 | 1.06 | 0.347 | 0.945 (inactive) | -0.0196 | -3.41 (inactive) | -0.553 (inactive) | 2.22 (inactive) | -0.138 (inactive) | 0.253 | -0.0986 | 0.203 | 0.121 | 0.891 |
| O=C1[C@H]2[C@H]3[C@H](O)[C@H](O)CC(=NO[C@@H]4O[C@H](CO)[C@@H](O)[C@H](O)[C@H]4O)[C@H]3CC[C@H]2C(=O)N1c1cccc(Oc2ccccc2)c1 | 1.25 | 0.394 | 0.199 | 0.574 | 0.423 | 0.445 | -0.873 | 0.802 | 0.13 | 1.14 (inactive) | 0.162 | -0.31 (inactive) | 0.257 (inactive) | -0.838 (inactive) | -0.462 (inactive) | 0.528 | -0.0846 | 0.625 | 0.367 | 1.09 |
| C#CCCCON=C1C[C@@H](O)[C@@H](O)[C@@H]2[C@@H]3C(=O)N(Cc4ccccc4)C(=O)[C@@H]3CC[C@@H]12 | 0.309 | -0.032 | 0.0147 | -0.691 | -0.0389 | 0.0054 | 0.477 | 0.19 | 0.249 | 0.807 (inactive) | 0.087 | -0.0439 (inactive) | 0.943 (inactive) | -0.476 (inactive) | 0.174 (inactive) | -0.382 | -0.0675 | 0.103 | 0.0159 | -0.523 |
